# Assay results reported in the supplement of paper PMC10338343.
# ± gives the standard deviation.
# System: MILI (PIWIL2) piRISC loaded with piRNA #1 (26 nt)
# Experiment: pre-steady-state target cleavage rate (min^-1); guide: piRNA #1 5'p-UGAGGUAGUAGGUUGUAUAGUAUCCA; MIWI and MILI are mouse PIWI proteins and EfPiwi is from a freshwater sponge; tags in brackets are library labels; higher = faster piRNA-guided slicing of the target
# Conditions: auxiliary factor: 500 nM mouse GTSF1
# Outline: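 Three pooled Cleave-'n-Seq trials supplied the data, with k3 capped at 0.0001 min^-1. In each, […] transcribed, DNA-blocked target RNA library and 1 nM active affinity-purified piRISC with one synthetic guide reacted in HEPES–potassium acetate buffer at 33 °C for 0–8 or 0–960 min, with or without 500 nM GTSF1 partner protein. Uncleaved targets were sequenced and normalised to depth and to weakly complementary targets. A burst-and-steady-state fit provided the pre-steady-state cleavage rate.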
# 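Also: 1 nM active piRISC with 0.1 nM target library at 33 °C single turnover.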
row,Sequence,pre-steady-state target cleavage rate
1,GGAGACCUAUGAUUACAACCUACUACCUCCA,0.00682 ± 0.0026
2,GGAGACGAUACUUUACAACCAACUACCUCA,0.00466 ± 0.0023
3,GGAGACCUUACUAAACAAGCUACUACCUCA,0.231 ± 0.018
4,GGAGAGGAUACUUUACUACCUACUACCUCA,0.161 ± 0.011
5,GGAGACCUAUCUAUACAACCUACAAGCUCA,0.0435 ± 0.012
6,GGAGACCUAUGUAUAGAACCUACUACGUCA,0.015 ± 0.0034
7,GGAGACCUAUGAUAACAACCUACUACCGCA,0.00318 ± 0.003
8,GGAGACCUAUGAUAACAAGCUACUUCCUCA,0.00574 ± 0.0027
9,GGAGACCUAUGAUAUGUUGCUACUACCUCU [g2:g11:cont:t1U],< 0.0001
10,GGAGUGGGAUACUAUACAACCUACUACCUCA,0.204 ± 0.011
11,GGAGACCUUACUAUCAACCUACUACCUCA,0.0728 ± 0.0079
12,GGAGACCUAUCUAUACAACCUAUUACCUCA,0.0974 ± 0.01
13,GGAGACCUUACUAUACAACGUACAACCUCA,0.0226 ± 0.0031
14,GGAGACCAUAGUAUACAACCUUCUACCUCA,0.0111 ± 0.0041
15,GGAGACCAUACAAUAGAACCUACUACCUCA,0.179 ± 0.02
16,GGAGACCUAACUUAUCAACCUACUACCUCA,0.0153 ± 0.0078
17,GGAGACCUAUCUAUACAUCCUACUAGCUCA,0.125 ± 0.019
18,GGAGACCUUUCUAUAGAACCUACUACCUCA,0.0818 ± 0.011
19,GGAGACCUAUGUAUACAACCUACUACCUGA,0.0463 ± 0.008
20,GGAGACCUAUCUUAUCAACCUACUACCUCA,0.0106 ± 0.0025

row,Sequence,pre-steady-state target cleavage rate
1,GGAGACCUAUGUUUACAACCUACUAGCUCA,0.00692 ± 0.0034
2,GGAGACCUAACUAUUCAACCUACUUCCUCA,0.0529 ± 0.018
3,GGAGACCUAUGAAUACAACGUACAACCUCA,0.00489 ± 0.0026
4,GGAGACCUAUCUAUACAACCUACGUACCUCA,0.0605 ± 0.012
5,GGAGACCUAUCUAUAGUUCCUACUACCUCA,0.0473 ± 0.012
6,GGAGACCUAUGAUAACAACCUACUAGCCUCA,0.00672 ± 0.0023
7,GGAGACCUAUGAUAUCCAACCUACUACCUCA,0.0112 ± 0.0022
8,GGAGACCUAACUAAACAACCUACUACCACA,0.139 ± 0.027
9,GGAGACCUUACUAUACAACCUACUUCCACA,0.0518 ± 0.013
10,GGAGACCUAUGAUAUCUACCUACUACGUCA,< 0.0001
11,GGAGACCUAUCUAUUCAUCCUACUACCUCA,0.172 ± 0.021
12,GGAGACCUAUCUAAACAACCUACAACCUCA,0.0563 ± 0.0063
13,GGAGAGGAUACUAAACAACCUACUACGUCA,0.0356 ± 0.0057
14,GGAGACCAUACUAUAGAAGCUACUACCUCA,0.0882 ± 0.013
15,GGAGACCUAUGAUAUGUACCUACUAGGACA,< 0.0001
16,GGAGACCUAUGAUAUGUUCCUACGUACCUCA,< 0.0001
17,GGAGACCUAUCUAAACAACCUACUACCUGA,0.0477 ± 0.013
18,GGAGACGAUACUAUACAACCUACUAACCUCA,0.194 ± 0.02
19,GGAGACCUAUGAUUAUAACCUACUACCUCA,0.00484 ± 0.0026
20,GGAGACCUAUGAAAACAUCCUACUACCUCA,0.00361 ± 0.0024
